An excerpt weighted towards active compounds, which were near 1.7% of everything screened.
Pyk2 oligo antag: blocks oligomerization of human Pyk2 in cells. Q14289. Q293 cells, Pyk2 FERM NanoBiT luminescence; hits give low values. z-score (the deposit names both 25 µM and 10 µM). actives 0.83% (n = 99,000);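 active = Z-score of -3 or lower, scaled per plate to the spread of control and sample wells; inactive = z-score above -3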;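 also: negative z-score means lost luminescence so less FERM oligomerization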
PLK1 kinase inh: blocks human PLK1 kinase activity; inhibition, % at 10 µM; P53350; AID 619; actives 0.53% (n = 97,000); recombinant PLK1 kinase, TR-FRET peptide phosphorylation;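 active = inhibition of 50% or more in the single-concentration screen; inactive = inhibition below 50%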;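 also: 0% = DMSO max control and 100% = H-89 dihydrochloride min control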
PTPN22 act: LYP (human) phosphatase activation | activation, % at 2 µM | recombinant LYP, DiFMUP fluorescence; 0 = plate median, 100 = signal doubled | Q9Y2R2 | actives 0.11% (n = 96,000);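 active = activation at 2 µM above a set limit, the mean plus 5 SD, cut at about 37% in these data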
PLK1 PBD inh: Plk1 (human) PBD binding inhibition; Plk1 PBD phosphopeptide binding, fluorescence polarization; inhibition, %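 (tested at about 20 µM)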; actives 0.13% (n = 97,000); in the data active = inhibition above about 34%, passing the limit was not always enough
PTPN22 inh 2: inhibitors of human LYP (PTPN22) phosphatase | Q9Y2R2 | recombinant LYP catalytic domain, DiFMUP fluorescence | inhibition, % at 2 µM | actives 0.21% (n = 96,000) | AID 640;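 active = inhibition at 2 µM at or above a set limit, the screen mean plus 3 SD, cut at about 24% in these data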;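 also: 0% = DMSO with enzyme and 100% = enzyme fully blocked by orthovanadate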
Active calls of the source: *; nt = no result shown.

SMILES	Pyk2 oligo antag	PLK1 kinase inh	PTPN22 act	PLK1 PBD inh	PTPN22 inh 2
CCc1cc(C(=O)Cc2cnn(-c3ccccc3)c2)c(O)cc1O	-2.9	-3	7	-2	-10
CCc1nnc(NC(=O)CSc2nc(C)c3c(c2C#N)CCCC3)s1	-3.4*	-19	-6	4	5
Cc1cccc(CS(=O)(=O)Cc2ccc(C(=O)NCc3ccco3)o2)c1	nt	-12	-3	-2	0
CCN(CC(=O)NC(=O)NC1CCCCC1)Cc1nc2ccccc2c(=O)[nH]1	0.61	-12	-24	0	25*
S=c1[nH]ncn1/N=C/c1ccccc1	-0.09	-6	11	1	-12
Cc1ccc2c(CN3CCN(CCO)CC3)cc(=O)oc2c1C	-3.5*	-4	7	13	-5
CC(C)CCNC(=O)C(c1ccco1)N(Cc1cccs1)C(=O)Cn1nnc2ccccc21 (stereo not given)	-3.1*	nt	nt	nt	nt
CN(C)C=Nc1ncc2c3ccccc3n(CCN(C)C)c2c1C#N	-1.2	45	0	1	0
Cc1ccc(-c2nn(C)c(=O)c3ccccc23)cc1CNC(=O)Cn1nc(-c2ccccc2)c2ccccc2c1=O	nt	-13	-13	-4	13
Cc1onc(-c2ccccc2)c1C(=O)Nc1nc2c(s1)CCCC2	-3.4*	-14	3	-27	-5
Cc1[nH]c2ccccc2c1C(=O)Cn1c(=O)oc2ccccc21	-1.4	0	14	4	-14
O=C(OCC(=O)N1CCN(c2ccccc2)CC1)c1cccc(Cl)c1	1.5	-6	1	-12	1
CCCCN(C(=O)c1c(C)[nH]c(C(=O)OCC)c1C)c1ccccc1	-0.33	-2	1	19	-3
CCOC(=O)C1CCN(S(=O)(=O)c2c(C)n(C)c(=O)n(C)c2=O)CC1	nt	-6	10	-18	-10
CCCn1c(NC(=O)c2ccccc2)nc2ccccc21	-1.4	-5	7	10	-7
O=C(O)c1c(Cl)c(Cl)c(Cl)c(Cl)c1C(=O)N1CCOCC1	0.8	-13	2	-9	-6
CCNc1nc2c(c(=O)n(Cc3ccccc3)c(=O)n2C)n1Cc1ccccc1	-3.5*	-2	2	-9	-1
Cc1ccc(C(=O)O)cc1S(=O)(=O)N1CCOCC1	0.41	0	1	3	-6
O=C(Cc1cnn(-c2ccccc2)c1)c1ccc(O)c(O)c1O	-0.34	44	-27	-9	29*
COc1ccc(OC)c(N(CC(=O)NCc2cccnc2)S(C)(=O)=O)c1	0.88	-7	-3	-13	2
Cc1occc1C(=O)NNC(=O)C(c1ccccc1)c1ccccc1	0.45	-11	10	2	-6
COc1ccc(C(=O)Nc2oc(-c3ccccc3)c(-c3ccccc3)c2C#N)cc1OC	-2.9	-22	-9	-10	6
O=C1C(=O)c2ccc(-c3ccccc3)cc2-c2ccccc21	-4.8*	-3	-17	29	13
COc1ccccc1C(=O)N1CCN(c2ccccn2)CC1	1.1	-3	-6	-5	5
C=CCn1c(-c2cccnc2Cl)nc2cc(Cl)c(Cl)cc21	-3.3*	-15	13	-11	-9
SMILES	Pyk2 oligo antag	PLK1 kinase inh	PTPN22 act	PLK1 PBD inh	PTPN22 inh 2
Cc1ccc(Cl)cc1NC1=C/C(=N\S(=O)(=O)c2cccs2)c2ccccc2C1=O	-4.4*	-2	-1	-17	1
O=C(c1cnn2c1NC(c1ccc(Br)cc1)CC2C(F)(F)F)N1CCN(C23CC4CC(CC(C4)C2)C3)CC1 (stereo not given)	1.5	-7	-8	-10	8
CCCCNS(=O)(=O)c1ccc(NS(=O)(=O)c2c(C)cc(C)cc2C)cc1	-1.3	6	-29	-16	28*
COc1ccc(N(CC(=O)Nc2cccc(C)c2C)S(=O)(=O)c2c(C)n[nH]c2C)cc1	-3.3*	7	-10	-20	8
O=C(Nc1ccc(N2CCOCC2)cc1)c1cccc(S(=O)(=O)N2CCC(Cc3ccccc3)CC2)c1	-1.1	-11	-11	8	12
COc1ccc(N2CC(C(=O)NCc3ccccc3)CC2=O)cc1 (stereo not given)	-0.02	nt	nt	nt	nt
O=C(NCC(c1ccco1)N1CCN(c2ccc(F)cc2)CC1)OCc1ccccc1 (stereo not given)	-3*	nt	nt	nt	nt
CCC1CCCCN1CCCNC(=O)c1cn(CC(C)C)c(=O)c2cc(OC)c(OC)cc12 (stereo not given)	0.54	-13	-17	-37	16
O=c1[nH]c(Nc2nc3ccccc3o2)nc2c1CCCC2	-3.3*	-7	-14	9	13
Fc1ccc2c(c1)C1C=CCC1C(c1cc3c(cc1Br)OCO3)N2 (stereo not given)	-0.46	-11	14	-6	-11
COc1ccc2[nH]c(=O)c(CN(C(=O)c3ccccn3)C3CCCCC3)cc2c1	-0.42	-8	-4	-17	4
CC(C)CC(=O)O/N=C1\C(=O)N(Cc2ccc(Cl)cc2)c2ccc([N+](=O)[O-])cc21	nt	-8	-2	3	1
CC(C)C(=O)Nc1ccc(C(=O)NNC(=O)c2ccco2)cc1	-0.64	-9	-5	19	9
Cc1ccc(-c2nnc(SCC(=O)Nc3nccs3)n2N)cc1	-0.24	63*	10	-21	-11
COc1ccc(CNc2nc(NCc3ccc(OC)c(OC)c3)n(C(=O)c3cccs3)n2)cc1OC	-3.4*	-14	0	-18	-1
Cc1noc(NS(=O)(=O)c2ccc(NC(=O)c3cnc4n(c3=O)CCS4)cc2)c1C	-0.08	-9	-4	-17	4
Cc1ccc(N(CC(=O)Nc2ccccc2-c2ccccc2)S(=O)(=O)c2ccccc2)cc1	-3.9*	-6	-2	-26	6
O=C(Nc1ccccc1)C1CCN(c2nccs2)CC1	0.27	-6	-1	-6	1
CC(C)c1nnc(NC(=O)c2cccs2)s1	nt	67*	nt	-12	nt
COc1ccc(C2(CNC(C)=O)CCOCC2)cc1OC	nt	62*	nt	12	nt
CCOC(=O)C1=C(CC)Nc2ccccc2N=C1NC(=O)Nc1ccc(Cl)c(Cl)c1	-4.1*	-9	1	-12	-3
C=CCNC(=S)NNC(=O)c1cccn(Cc2ccc(Cl)cc2)c1=O	0.22	-3	-52	-5	53*
Cc1ccc(-n2c(=O)[nH]cc(C(=O)Nc3ccc4c(c3)OCCO4)c2=O)cc1	-3.1*	-1	-2	3	2
O=C(Nc1ccc2ccccc2c1)c1cn(-c2ccccc2)nc1-c1cccs1	-1.7	-11	-1	-8	4
Cc1cc(N2CCN(c3nc(N4CCOCC4)nc4ccccc34)CC2)c2ccccc2n1	nt	-7	39*	3	-41
CCn1nc([N+](=O)[O-])c(C(C#N)c2nc3cc(C(F)(F)F)ccc3s2)c(Cl)c1=O (stereo not given)	-3.3*	22	1	11	-1
CCOC(=O)C1=C(C)NC(=O)NC1c1ccc(C)o1 (stereo not given)	nt	69*	nt	18	nt
CCC(C)NC(=O)C1CCN(S(=O)(=O)N2CCCC2)CC1 (stereo not given)	0.91	nt	nt	nt	nt
CCN(CC)S(=O)(=O)c1ccc2nc(NC(=O)c3cccs3)sc2c1	-2.4	-8	5	-23	-4
